Results published in the supplement of paper PMC10981050.
Where “and” joins values, the source holds several entries; their conditions need not be identical. Equal values may be shown once. Where a name gives a salt, the structure may show the parent alone.

What was measured:
Test in all cases: cell viability relative to vehicle control; higher = less cytotoxic
Conditions in all cases: 10 µM
K562 = tested on: K562
Summary of the method: (§1)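 After removal of identity-inconsistent compounds, the Selleck bioactive, kinase and epigenetic probe libraries were screened on CRISPR-edited mutant clones and isogenic wild-type clones of four leukaemia lines. Plates were 384-well, each well holding 2000 cells in 50 µL medium and receiving a single 10 µM acoustically dispensed dose. CellTiter-Glo luminescence was read 48 h later, after the supernatant was taken off. Genedata Screener was used to express viability as percent of the on-plate vehicle control.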

MARIMO = tested on: MARIMO
Summary of the method: as §1

MOLM14 = tested on: MOLM14
Summary of the method: as §1

OCI-AML2 = tested on: OCI-AML2
Summary of the method: as §1

Row | Compound | cell viability (K562; SRSF2 genotype: SRSF2 P95H/wt) | cell viability (K562; SRSF2 genotype: SRSF2 wt/wt) | cell viability (MARIMO; SRSF2 genotype: SRSF2 P95H/wt) | cell viability (MARIMO; SRSF2 genotype: SRSF2 wt/wt) | cell viability (MOLM14; SRSF2 genotype: SRSF2 P95H/wt) | cell viability (MOLM14; SRSF2 genotype: SRSF2 wt/wt) | cell viability (OCI-AML2; SRSF2 genotype: P95H/wt) | cell viability (OCI-AML2; SRSF2 genotype: wt/wt)
1 | O=C(N/N=C/c1ccc(O)c(O)c1)c1cc2ccccc2cc1O [Dynasore] | 88.5% and 89.6% | 96% | 72.8% | 78.7% | 94.2% | 94.4% | 80% | 73%
2 | CC(C)Oc1ccc(C(=O)N[C@H](CNC(=O)CN(C)C)Cc2ccc(-c3cn4cccc([C@H](C)O)c4n3)cc2)cc1Cl | 20.3% and 30.1% | 36.2% | 34.6% | 26.3% | 9.14% | 1.72% | 12.4% | 14.5%
3 | CC(C)(O)CNc1nc(Nc2ccnc(C(F)(F)F)c2)nc(-c2cccc(C(F)(F)F)n2)n1 [AG-221 (Enasidenib)] | 102% and 103% | 103% | 93.1% | 99.8% | 97.8% | 110% | 84.6% | 89.4%
4 | Oc1ccc(CC2NCCc3cc(O)c(O)cc32)cc1 (centres undefined) [Higenamine hydrochloride] | 92.4% and 103% | 98% | 105% | 98.5% | 79.8% | 89.7% | 94.9% | 102%
5 | C[C@@H]1O[C@@H](O[C@H]2[C@H](O[C@H]3CC[C@@]4(C)[C@@H](CC[C@]5(C)[C@@H]4CC=C4[C@@H]6CC(C)(C)CC[C@]6(C(=O)O[C@@H]6O[C@H](CO[C@@H]7O[C@H](CO)[C@@H](O)[C@H](O)[C@H]7O)[C@@H](O)[C@H](O)[C@H]6O)CC[C@]45C)[C@]3(C)CO)OC[C@H](O)[C@@H]2O)[C@H](O)[C@H](O[C@@H]2O[C@H](CO)[C@@H](O[C@@H]3O[C@H](CO)[C@@H](O)[C@H](O)[C@H]3O)[C@H](O)[C@H]2O)[C@H]1O [Macranthoidin B] | 86.7% and 84.6% | 85% | 83.6% | 94.2% | 86% | 86.6% | 91.4% | 86%
6 | O=C(NC1CCN(CCCCC2(C(=O)NCC(F)(F)F)c3ccccc3-c3ccccc32)CC1)c1ccccc1-c1ccc(C(F)(F)F)cc1 [Lomitapide Mesylate] | 0.41% and 0.38% | 0.33% | 0.5% | 0.68% | 0.26% | 0.3% | 0.27% | 0.3%
7 | Cc1cc(N2CCOCC2)cc2[nH]c(-c3c(NCC(O)c4cccc(Cl)c4)cc[nH]c3=O)nc12 (centres undefined) | 46.4% and 36.7% | 52.1% | 33.2% | 31% | 5.77% | 9.63% | 7.45% | 18%
8 | C[C@@H](O)[C@H]1C(=O)N2C(C(=O)OCOC(=O)C(C)(C)C)=C(SC3CN(C4=NCCS4)C3)[C@H](C)[C@H]12 [Tebipenem pivoxil (L-084)] | 99.2% and 99.3% | 90% | 90.5% | 84.3% | 88.7% | 95.2% | 103% | 97.2%
9 | C[C@]1(O)C[C@@H](c2nc(-c3ccc4ccc(-c5ccccc5)nc4c3)c3c(N)nccn32)C1 [OSI-906 (Linsitinib)] | 79.7% and 90.1% | 80.6% | 41.9% | 40.8% | 72.2% | 82.2% | 29.6% | 38.1%
10 | Clc1ncnc2nc[nH]c12 [6-Chloropurine] | 88.9% and 82.6% | 82.7% | 92.3% | 87% | 88.9% | 90.3% | 83.3% | 87.9%
11 | Fc1ccc2[nH]ccc2c1-c1nc(N2CCOCC2)c2sc(CN3CCN(CC4CC4)CC3)cc2n1 | 77.2% and 81.7% | 76.6% | 68.5% | 67.3% | 45.5% | 45.1% | 40.4% | 34.5%
12 | CN(C)CCC[C@@]1(c2ccc(F)cc2)OCc2cc(C#N)ccc21 [Escitalopram Oxalate] | 87.5% and 88.8% | 92.8% | 85.4% | 91.1% | 89.4% | 93.7% | 89.2% | 88.4%
13 | CCOc1cn(-c2ccc(F)cc2C)nc1C(=O)Nc1ccc(Oc2ccnc3cc(OC)c(OC)cc23)c(F)c1 | 23.1% and 45.6% | 25.2% | 89.3% | 90.4% | 24.9% | 19.6% | 48.1% | 52.9%
14 | CC(=O)N[C@@H](CC(C)C)C(=O)N[C@@H](CC(C)C)C(=O)N[C@H](C=O)CCCNC(=N)N [Leupeptin Hemisulfate] | 94.1% and 83.4% | 86.2% | 90.8% | 97.3% | 85.8% | 90.1% | 97.4% | 97.7%
15 | COc1cc(O)c(C(=O)c2ccccc2)cc1S(=O)(=O)O [Sulisobenzone] | 99.1% and 89.9% | 94.3% | 95.4% | 104% | 97.8% | 101% | 88.7% | 104%
16 | NS(=O)(=O)c1cc2c(cc1Cl)N=CNS2(=O)=O [Chlorothiazide] | 100% and 94% | 94.5% | 98% | 105% | 102% | 97.8% | 93.7% | 109%
17 | CCCCCCCCCCC[C@@H](C[C@@H]1OC(=O)[C@H]1CCCCCC)OC(=O)[C@H](CC(C)C)NC=O [Orlistat (Alli, Xenical)] | 75.8% and 85.2% | 76.8% | 41.8% | 64.9% | 75.3% | 73.4% | 49.6% | 86.8%

Row | Compound | cell viability (K562; SRSF2 genotype: SRSF2 P95H/wt) | cell viability (K562; SRSF2 genotype: SRSF2 wt/wt) | cell viability (MARIMO; SRSF2 genotype: SRSF2 P95H/wt) | cell viability (MARIMO; SRSF2 genotype: SRSF2 wt/wt) | cell viability (MOLM14; SRSF2 genotype: SRSF2 P95H/wt) | cell viability (MOLM14; SRSF2 genotype: SRSF2 wt/wt) | cell viability (OCI-AML2; SRSF2 genotype: P95H/wt) | cell viability (OCI-AML2; SRSF2 genotype: wt/wt)
18 | CCN(CCCc1ccccc1)CCCc1ccccc1 [Alverine Citrate] | 75.1% and 81.5% | 80.6% | 69.5% | 83.8% | 80.3% | 87.4% | 87.6% | 86.5%
19 | Cc1c(Cc2ccc3ccccc3n2)c2cc(F)ccc2n1CC(=O)O | 102% and 99.7% | 98.8% | 97.5% | 108% | 98.5% | 103% | 90.4% | 107%
20 | COc1ccc(S(=O)(=O)N(CCO)c2ccccc2CN(C)C/C=C/c2ccc(Cl)cc2)cc1 [KN-93 Phosphate] | 38.5% and 44% | 51.6% | 33.5% | 27.9% | 45.5% | 41.8% | 35.6% | 33.4%
21 | [I-].[K+] [Potassium iodide] | 100% and 96% | 100% | 107% | 105% | 106% | 100% | 102% | 112%
22 | C/C(=C\C(=O)OCCCCCCCCC(=O)O)C[C@@H]1OC[C@H](C[C@@H]2O[C@H]2[C@@H](C)[C@H](C)O)[C@@H](O)[C@H]1O [Mupirocin calcium] | 90.7% and 86.2% | 87.5% | 84.3% | 97.9% | 94.2% | 93.4% | 97.3% | 93.5%
23 | O=C(O)c1ccc(O)c(O)c1 [Protocatechuic acid] | 101% and 97.7% | 93.3% | 93.1% | 96.1% | 96.8% | 103% | 98.4% | 104%
24 | CC(C)OC(=O)C1=CN(C(=O)c2ccc(F)c(F)c2)CC(C)(C)c2c1[nH]c1ccccc21 [Turofexorate Isopropyl (XL335)] | 100% and 97.7% | 103% | 96.7% | 102% | 97% | 98.5% | 92.7% | 96.7%
25 | CC1CCN(CC[C@H]2CCCN2S(=O)(=O)c2cccc(O)c2)CC1 | 101% | 95% | 97.8% | 106% | 96.5% | 103% | 92.9% | 98.7%
26 | O=C(O)c1cc(C(=O)O)c2c(n1)C(=O)C(=O)c1cc(C(=O)O)[nH]c1-2 [Pyrroloquinoline Quinone Disodium Salt] | 101% and 95.6% | 98.9% | 94.1% | 106% | 88.8% | 107% | 106% | 99.4%
27 | COc1cc2c(cc1OC)CC(=O)N(CCCN(C)C[C@H]1Cc3cc(OC)c(OC)cc31)CC2 [Ivabradine HCl (Procoralan)] | 97.8% and 97.4% | 93.7% | 97.4% | 109% | 99.6% | 106% | 95.8% | 107%
28 | Clc1ccc2c(c1)CCc1cccnc1C2=C1CCNCC1 [Desloratadine] | 90.9% and 102% | 93.2% | 80.7% | 83.5% | 88.8% | 94.3% | 94.8% | 81.9%
29 | COCCCc1sc(-c2ccccc2)nc1C(=O)Nc1ccccc1-c1nc2cc(CN3CCCC3)cnc2s1 | 75.7% and 55.8% | 76.6% | 82.7% | 83.6% | 76.7% | 92.5% | 52.1% | 76.2%
30 | CNC[C@H](O)[C@@H](O)[C@H](O)[C@H](O)CO.CNC[C@H](O)[C@@H](O)[C@H](O)[C@H](O)CO.O=C([O-])CN(CCN(CC(=O)[O-])CC(=O)O)CCN(CC(=O)[O-])CC(=O)O.[Gd+3] [Gadopentetate Dimeglumine] | 96.2% and 95.2% | 101% | 94.1% | 98.4% | 99.2% | 98% | 98.2% | 97.7%
31 | Cc1cccc(Oc2cnc(=O)[nH]c2)c1 | 97.7% and 96% | 99.4% | 94.2% | 97% | 100% | 97.4% | 103% | 101%
32 | Clc1ccccc1C(c1ccccc1)(c1ccccc1)n1ccnc1 [Clotrimazole (Canesten)] | 92.1% and 91.2% | 75.9% | 81.5% | 87.3% | 89.4% | 84.6% | 77.4% | 90%
33 | CC1CCCCCCCCCCCCC(=O)C1 (centres undefined) [Muscone] | 91.4% and 89.5% | 87.4% | 87.1% | 97.1% | 90.6% | 89.2% | 82% | 90.7%
